This is a sample that favours compounds with a hit; in the whole collection about 19% have one here.
TDP1 cell noCPT: qHTS for Inhibitors of human tyrosyl-DNA phosphodiesterase 1 (TDP1): qHTS in cells in absence of CPT | DT40 Tdp1-/- hTDP1 cells, no CPT, ATP luminescence, 48 h | Potency, µM (doses to about 46.2 µM), for inactives: at the highest dose activity change, negative = growth inhibition, hits mostly inhibitors | actives 15% (n = 420,000) | AID 686978, 2013; note: potency is the fitted concentration of half-maximal effect; % is set by controls: 0 for no effect and ±100 for the full control effect; nearly all actives have a fitted effect of over 55% in size
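Chicken DT40 Tdp1-/- cells stably complemented with human TDP1 were seeded at 400 cells/well with DMSO in place of 20 nM camptothecin. After compound pinning, cells grew at least 48 hr at 37 °C; viability read by CellTiter-Glo luminescence.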
HepG2 tox: HepG2 cytotoxicity, counter-screen for TGF-b inhibitors; HepG2 CAGA-GFP viability, ATP luminescence, 18 h; Potency, µM (top dose mostly 46.1 µM), for the others: at the top dose activity change, negative = cytotoxicity, hits mostly cytotoxic; actives 0.76% (n = 410,000); note: potency is the fitted concentration of half-maximal effect
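HepG2 CAGA-GFP cells (1000/well, DMEM with 1% FBS) received compound, then TGF-beta at 500 pg/mL final, and were incubated 18 hours at 37 degrees C. Viability was read by CellTiter-Glo luminescence. Media-only wells were set as complete cell-killing and DMSO as no toxicity.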
IL1B secr inh: inflammasome signaling inhibition, IL-1 beta readout; THP-1 LPS/ATP IL-1B secretion, AlphaLISA, 16 h; active compounds read low; activity change, % at 57.5 µM; actives 4.7% (n = 360,000); in the data active = activity change below about -50%; inconclusive = mostly about -30% to -49%; note: % is set by controls: 0 for no effect and ±100 for the full control effect
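THP-1 cells pretreated 1 hr with compounds (up to 57.5 uM final), then stimulated with LPS (250 ng/mL final) plus ATP (1.25 mM final); secreted IL-1B measured by AlphaLISA after 16 hr, decreased signal indicating inhibition.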
TGFb SMAD3 inh: inhibitors of TGF-b signaling; HepG2 CAGA-GFP TGF-b/SMAD3 reporter, GFP fluorescence, 18 h; TGF-beta stimulated, 500 pg/mL final; Potency, µM (top dose mostly 46.1 µM), for the others: at the top dose activity, negative = inhibition, hits mostly inhibitors; actives 1.2% (n = 410,000); AID 588855; note: potency is the fitted concentration of half-maximal effect; % is set by controls: 0 for no effect and ±100 for the full control effect; nearly all actives have a fitted effect of over 65% in size
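Cell-based qHTS in HEPG2 carrying a CAGA-GFP Smad reporter; compounds added before 500 pg/mL final TGF-beta, 18 h incubation at 37 degrees C, GFP fluorescence quantified per cell by imaging cytometry.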
TDP1 cell CPT: growth inhibition of DT40 Tdp1-/-;hTDP1 cells with camptothecin (screen for TDP1 inhibitors) | chicken DT40 Tdp1-/-;hTDP1 cells + 20 nM CPT, ATP luminescence, 48 h | Potency, µM (top dose mostly 46.2 µM), inactives show top-dose activity change, negative = growth inhibition, usual class: inhibitors | actives 12% (n = 420,000) | AID 686979; note: potency is the fitted concentration of half-maximal effect; % is set by controls: 0 for no effect and ±100 for the full control effect; nearly all actives have a fitted effect of over 55% in size
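Chicken DT40 Tdp1-/- cells complemented with human TDP1, 400 cells/well, exposed to compounds plus 20 nM camptothecin for at least 48 h at 37 C; viability read as ATP content by CellTiter-Glo luminescence.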
ASM inhibitor: blocks human secretory acid sphingomyelinase. AID 504937. Potency, µM (top dose mostly 57.5 µM), without a hit: at the top dose activity change, negative = inhibition, most hits filed as inhibitors. placental ASM, HMU-PC fluorogenic substrate, 60 min. actives 0.006% (n = 340,000); note: potency is the fitted concentration of half-maximal effect
Target sequence (P17405 47-631 limits assumed): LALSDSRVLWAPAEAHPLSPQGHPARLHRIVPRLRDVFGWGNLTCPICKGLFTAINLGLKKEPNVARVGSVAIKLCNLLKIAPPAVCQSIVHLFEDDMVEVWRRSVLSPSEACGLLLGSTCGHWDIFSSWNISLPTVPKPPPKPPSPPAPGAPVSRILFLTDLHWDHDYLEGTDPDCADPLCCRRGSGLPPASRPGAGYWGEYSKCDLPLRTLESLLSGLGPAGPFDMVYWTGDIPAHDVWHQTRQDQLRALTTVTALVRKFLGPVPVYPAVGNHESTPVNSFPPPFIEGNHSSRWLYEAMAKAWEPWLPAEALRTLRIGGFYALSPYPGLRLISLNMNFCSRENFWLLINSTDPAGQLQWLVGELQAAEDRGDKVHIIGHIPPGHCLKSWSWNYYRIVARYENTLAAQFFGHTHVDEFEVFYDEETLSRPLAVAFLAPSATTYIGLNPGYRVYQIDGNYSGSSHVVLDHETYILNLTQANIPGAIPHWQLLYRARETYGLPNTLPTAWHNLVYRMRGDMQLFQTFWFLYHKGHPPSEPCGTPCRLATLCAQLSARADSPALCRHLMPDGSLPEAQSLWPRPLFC
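Steps: dispense placental human ASM, pin compound, wait 10 min at room temperature, add HMU-PC0 substrate at 9 uM final, incubate 60 min at 37 °C, add stop solution raising pH to 10, read fluorescence.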
Active calls of the source: *; i = inactive; ? = inconclusive; / = no result shown; [ ] = dose if it differs, or a comment. Unless noted, calls come from the whole dose curve; as a rule, active = well fitted curve in the direction sought with a large enough effect; inconclusive = small, poorly fitted or top-dose-only effect, or another doubt; inactive = no such curve, though single readings can be large; an effect the other way counts as inactive or inconclusive.

SMILES | TDP1 cell noCPT | HepG2 tox | IL1B secr inh | TGFb SMAD3 inh | TDP1 cell CPT | ASM inhibitor
CCC1=C(OC(=O)N(CC)CC)N2C(=O)OC(=NCCc3c[nH]c4ccccc34)[C@]2(Cc2ccccc2)[C@H]2C1=CC[C@H]1C(=O)N(CC)C(=O)[C@H]12 | ? | -1% | -21 | -18% | ? | 0%
O=C(/C=C/c1ccc(Cl)cc1)NC(=S)Nc1ccccc1C(=O)O | ? | -24% | 0 | ? | ? | 2%
COc1ccc(CCN2CN(S(=O)(=O)c3ccccc3)c3nc4ccccc4nc32)cc1 | 18µM* | -6% | 57 | 5% | ? | 2%
O=C(CSc1nc2ccccc2c(=O)n1-c1ccc(F)c(Cl)c1)Nc1cccc(S(=O)(=O)N2CCOCC2)c1 | ? | -4% | 9 | -8% | 16µM* | -2%
COC(=O)c1ccc(NC(=O)CCNS(=O)(=O)c2cccc3nsnc23)cc1 | -2% | -17% | / | ? | -6% | /
COC(=O)CCc1sc(NC2CCCCC2)nc1-c1ccc(OC)cc1 | 18µM* | -4% | 18 | -15% | 21µM* | 1%
Cc1ccc(S(=O)(=O)N2CCC(=O)N(C(COCc3ccc(C(F)(F)F)cc3)Cc3ccccc3)CC2)cc1 (stereo not given) | 18µM* | -37% | -17 | -3% | 9.2µM* | -1%
O=C(Nc1ccncc1)c1ccc(-c2ccccc2)cc1 | 2.9µM* | -21% | -15 | -33% | 3.3µM* | -7%
CCc1noc(-c2ccc(N3CCCCC3)c([N+](=O)[O-])c2)n1 | 5% | -20% | / | -6% | ? | /
O=C1CCCCC1C(Nc1ccc(Cl)cc1)c1ccccc1 (stereo not given) | -26% | 0% | -15 | -34% | -8% | -10%
O=C(CN1C(=O)COc2ccc(Cl)cc21)N1CCCCC1 | 9% | 2% | -15 | 14% | -2% | -4%
COC(=O)c1scc(-c2ccc(C)cc2)c1S(=O)(=O)Nc1cc(Cl)ccc1C | ? | -37% | / | ? | ? | /
COc1ccccc1N1CCN(C(=O)c2ccncc2)CC1 | ? | 1% | 16 | 9% | -9% | 1%
CCOC(=O)c1cc(-c2ccc(C)cc2)n(CCC(=O)NCCCOC)c1C | -13% | -12% | -5 | -13% | -22% | -3%
Cc1c(C(=O)NCC(C)(C)N2CCOCC2)cnn1-c1nccc(-c2cccs2)n1 | 6% | / | / | / | 21% | /
CC(=O)Nc1ccc(NC(=O)C2CC(=O)N(Cc3ccco3)C2)cc1 (stereo not given) | 15% | 0% | 4 | 19% | -10% | 0%
O=c1c2ccccc2nc2sc3ccccc3n12 | 13µM* | 6% | 18 | 37% | ? | 0%
COc1ccc(/C=N/NC2=NS(=O)(=O)c3ccccc32)cc1OC(C)=O | 4% | -5% | 13 | 2% | 6% | 0%
CCOc1ccccc1Nc1nnc(SCC(=O)Nc2nc(-c3ccc(OC)cc3)cs2)s1 | -16% | 0% | 7 | 2% | -24% | -2%
Fc1ccccc1Nc1nc2ccccc2o1 | ? | 7.1µM* | -16 | -5% | -3% | 0%
C=C(NC(=O)C(=C)NC(=O)c1csc(C2=NC3c4csc(n4)C4NC(=O)c5csc(n5)C(C(C)(O)C(C)O)NC(=O)C5CSC(=N5)/C(=C/C)NC(=O)C(C(C)O)NC(=O)c5csc(n5)C3(CC2)NC(=O)C(C)NC(=O)C(=C)NC(=O)C(=C)NC(=O)C(C(C)C)NC2C=Cc3c(C(C)O)cc(nc3C2O)C(=O)OC4C)n1)C(N)=O (stereo not given) | 0.92µM* | 0% | -67* | 8.9µM* | 1µM* | 3%
N#C/C(=C(/O)c1ccco1)c1nc2ccccc2s1 | 15µM* | -16% | -18 | ? | ? | -9%
COC(=O)c1cccc(Nc2ncnc3sccc23)c1 | ? | 7% | 23 | 19% | 21µM* | 5%
COC(=O)c1ccccc1NS(=O)(=O)c1ccc(NC(C)=O)cc1 | -16% | 2% | -84* | 1% | -3% | 3%
CCOc1ccc(-c2nc(-c3ccccc3)c(-c3ccccc3)[nH]2)cc1OCC | 18µM* | -20% | / | -5% | 21µM* | /
SMILES | TDP1 cell noCPT | HepG2 tox | IL1B secr inh | TGFb SMAD3 inh | TDP1 cell CPT | ASM inhibitor
Cc1ccc(O)c(Nc2nc3ccccc3c3nncn23)c1 | 9.2µM* | -17% | / | -12% | ? | /
c1csc(-c2nc3nc4ccccc4nc3n2Cc2ccc3c(c2)OCO3)c1 | ? | 0% | ? | -9% | 18µM* | 408%
CCOc1ccc(/C=N/Nc2cc(C)nc(N3CCOCC3)n2)cc1 | ? | -23% | 30 | 6% | ? | -3%
Clc1ccc(-c2nc(NCCCN3CCOCC3)c3ccccc3n2)cc1 | 18µM* | -24% | -75* | ? | ? | 0%
COc1ccc(OC)c(CNC(=O)CCCn2ccc3cc(S(=O)(=O)N4CCCC4)ccc32)c1 | ? | -5% | 2 | -1% | 15µM* | -2%
COc1cc(C(c2c(C)[nH][nH]c2=O)c2c(C)[nH][nH]c2=O)ccc1OC(=O)c1ccccc1F | -3% | -6% | / | 0% | 26% | /
O=C(O)CCCC(=O)Nc1ccc2c(c1)oc1ccccc12 | 21% | 27% | 53 | 19% | 2% | 5%
Cc1ccccc1S(=O)(=O)N1[C@@H](c2ccc(Br)cc2)C(C(=O)O)=CC[C@H]1c1ccc(Cl)cc1 | -24% | -78% | 5 | 18µM* | -18% | 1%
CC(C)c1ccc([C@@H]2O[C@H](CCc3ccccc3)Cc3[nH][nH]c(=O)c32)cc1 | ? | / | -10 | / | -29% | /
CCc1nnc(NC(=S)Nc2ccccc2)s1 | -69% | -11% | 8 | -3% | 5.8µM* | -1%
COc1ccccc1S(=O)(=O)Cc1ccc(C(=O)NCc2ccccc2)o1 | 11% | -1% | 3 | -3% | -29% | 0%
CC(CNC(=O)c1ccc(CSc2nc3ccncc3n2Cc2cccc(F)c2)cc1)c1ccccc1 (stereo not given) | ? | -20% | / | 10µM* | 23µM* | /
CCc1cccc(Nc2ncnc3onc(-c4ccc(F)cc4)c23)c1 | 16µM* | -30% | / | ? | 23µM* | /
CCn1nc(C(=O)Nc2nc(-c3ccccn3)cs2)c2ccccc2c1=O | 3.3µM* | -38% | 1 | ? | 2.9µM* | -12%
O=C(c1cnn2c(C(F)F)cc(-c3ccccc3)nc12)N1CCN(Cc2ccc3c(c2)OCO3)CC1 | 26µM* | 0% | i | ? | ? | 20%
